From PubChem BioAssay come the findings set out here.

Unmarked numbers belong to inactive results. For some of these results: Measured potencies and affinities stand elsewhere. The source made the active and inactive calls. Unless noted, the rule behind the calls is not given here.

Experiment [1] is described as follows: antimalarial activity against Dd2 strain (AID 2302;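 active = growth inhibition above 50% at the single 2 µM test dose, taken to imply half-maximal potency below 2 µM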;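 note: 0% = DMSO untreated growth and 100% = chloroquine plus artemisinin killed control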). As to conditions: P. falciparum Dd2 in RBCs, LDH growth readout, 72 h; at 2 µM; active compounds read high.
Experiment [2] in a line: human hepatoma cell viability loss – ATP luminescence, cytotoxicity control for P. falciparum antimalarial project, primary screen (AID 2303;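 active = inhibition above 50%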;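 note: 0% = DMSO wells and 100% = digitonin-killed cells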). As to conditions: HepG2 viability, 24-48 h, at 10 µM, active compounds read high.
Experiment [3] addresses L-lactate dehydrogenase (Plasmodium falciparum (isolate CDC / Honduras)) (UniProt Q27743). Briefly: PfLDH activity inhibition – cell lysate, 3D7 strain, counter-screen for P. falciparum growth inhibition project (AID 2304).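 Note: 0% = vehicle and 100% = reference inhibitor.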 Conditions: P. falciparum 3D7 crude extract, LDH APAD/NBT absorbance; at 2 µM; active compounds read high.
Experiment [4] is described as follows: inhibition of 3D7 malaria parasite growth – strain 3D7 (AID 2306).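 Note: 0% = DMSO wells and 100% = chloroquine plus artemisinin control wells.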 Conditions: P. falciparum 3D7 erythrocytic growth, LDH absorbance, 72 h; at 2 µM; active compounds read high.
Experiment [5] concerns the target Calcium-dependent protein kinase 1 (Plasmodium falciparum (isolate 3D7)) (UniProt P62344). Briefly: PfCDPK1 kinase inhibitors, biochemical, TCAMS library (AID 1159585; cut-off not given, nearly all actives have IC50 up to about 0.98 µM;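 note: inhibitors leave more ATP so luminescence rises with inhibition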). As to conditions: recombinant PfCDPK1, Kinase-Glo ATP depletion luminescence.
Experiment [6] deals with Plasmodium falciparum protein kinase 6 (PK6, PF3D7_1337100) (UniProt Q8IDW1). The experiment in a line: PfPK6 kinase inhibitors, biochemical, TCAMS library (AID 1159586). As to conditions: recombinant PfPK6, Kinase-Glo ATP depletion luminescence.
Sequence of Plasmodium falciparum protein kinase 6 (PK6, PF3D7_1337100) (Q8IDW1 1-305): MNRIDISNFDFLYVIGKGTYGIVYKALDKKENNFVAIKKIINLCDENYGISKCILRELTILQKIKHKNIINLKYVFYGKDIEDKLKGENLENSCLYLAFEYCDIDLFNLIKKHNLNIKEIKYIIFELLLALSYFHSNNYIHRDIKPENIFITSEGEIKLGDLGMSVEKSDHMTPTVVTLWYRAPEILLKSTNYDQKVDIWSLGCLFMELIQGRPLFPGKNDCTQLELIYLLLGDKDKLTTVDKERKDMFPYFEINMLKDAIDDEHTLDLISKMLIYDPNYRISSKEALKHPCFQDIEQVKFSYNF
Experiment [7] addresses Protein kinase 7 (PK7), Plasmodium falciparum 3D7 (PF3D7_0213400) (UniProt Q7YTF7). Briefly: inhibition of Plasmodium PK7 catalytic activity – biochemical, TCAMS antimalarial set, Kinase-Glo luminescence (AID 1159587). As to conditions: recombinant PfPK7, Kinase-Glo ATP depletion luminescence.
For experiment [8], the target named is Calcium-dependent protein kinase 4 (Plasmodium falciparum (isolate 3D7)) (UniProt Q8IBS5). The experiment in a line: PfCDPK4 kinase inhibitors, biochemical, TCAMS library (AID 1159588; cut-off not given, nearly all actives have IC50 up to about 0.91 µM). Conditions: recombinant PfCDPK4, Kinase-Glo ATP depletion luminescence.
Sequence of Calcium-dependent protein kinase 4 (Plasmodium falciparum (isolate 3D7)) (Q8IBS5 whole entry, looked up): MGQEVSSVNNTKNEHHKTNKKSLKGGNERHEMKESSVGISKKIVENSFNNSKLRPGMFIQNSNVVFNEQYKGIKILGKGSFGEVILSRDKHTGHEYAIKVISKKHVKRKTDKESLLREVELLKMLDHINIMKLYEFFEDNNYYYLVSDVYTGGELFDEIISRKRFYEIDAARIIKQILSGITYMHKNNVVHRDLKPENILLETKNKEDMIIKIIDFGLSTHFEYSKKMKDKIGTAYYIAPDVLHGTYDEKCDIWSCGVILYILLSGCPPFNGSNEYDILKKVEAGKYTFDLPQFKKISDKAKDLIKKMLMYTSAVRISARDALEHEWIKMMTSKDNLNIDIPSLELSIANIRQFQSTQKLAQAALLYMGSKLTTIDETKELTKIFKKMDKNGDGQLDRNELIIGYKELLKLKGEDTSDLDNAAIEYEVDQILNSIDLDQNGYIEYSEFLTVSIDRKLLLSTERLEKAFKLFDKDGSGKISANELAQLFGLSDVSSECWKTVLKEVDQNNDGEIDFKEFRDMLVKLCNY

Sequence of Calcium-dependent protein kinase 1 (Plasmodium falciparum (isolate 3D7)) (P62344 whole entry, looked up): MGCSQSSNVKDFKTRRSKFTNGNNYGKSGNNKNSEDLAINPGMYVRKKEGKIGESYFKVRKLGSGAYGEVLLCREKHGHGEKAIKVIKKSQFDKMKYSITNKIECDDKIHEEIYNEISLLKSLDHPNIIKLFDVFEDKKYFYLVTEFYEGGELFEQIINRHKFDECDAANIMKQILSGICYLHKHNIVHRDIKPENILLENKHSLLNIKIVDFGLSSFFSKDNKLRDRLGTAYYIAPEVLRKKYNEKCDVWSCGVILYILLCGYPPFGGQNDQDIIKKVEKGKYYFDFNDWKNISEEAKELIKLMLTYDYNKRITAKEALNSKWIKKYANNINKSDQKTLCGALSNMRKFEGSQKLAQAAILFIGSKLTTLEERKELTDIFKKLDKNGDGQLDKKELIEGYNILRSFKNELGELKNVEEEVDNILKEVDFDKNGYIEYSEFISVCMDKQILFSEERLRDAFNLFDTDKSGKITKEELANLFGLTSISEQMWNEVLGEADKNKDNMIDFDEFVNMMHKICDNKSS
Sequence of L-lactate dehydrogenase (Plasmodium falciparum (isolate CDC / Honduras)) (Q27743 whole entry, looked up): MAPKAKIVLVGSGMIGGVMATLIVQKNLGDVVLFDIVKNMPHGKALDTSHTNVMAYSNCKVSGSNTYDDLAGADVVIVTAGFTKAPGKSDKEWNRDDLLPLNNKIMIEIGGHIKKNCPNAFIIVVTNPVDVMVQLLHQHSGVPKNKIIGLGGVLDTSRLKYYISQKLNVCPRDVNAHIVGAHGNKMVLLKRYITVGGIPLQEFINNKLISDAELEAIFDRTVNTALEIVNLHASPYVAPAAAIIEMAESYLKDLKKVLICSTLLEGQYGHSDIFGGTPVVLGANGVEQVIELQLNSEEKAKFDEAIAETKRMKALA
Sequence of Protein kinase 7 (PK7), Plasmodium falciparum 3D7 (PF3D7_0213400) (Q7YTF7 1-343): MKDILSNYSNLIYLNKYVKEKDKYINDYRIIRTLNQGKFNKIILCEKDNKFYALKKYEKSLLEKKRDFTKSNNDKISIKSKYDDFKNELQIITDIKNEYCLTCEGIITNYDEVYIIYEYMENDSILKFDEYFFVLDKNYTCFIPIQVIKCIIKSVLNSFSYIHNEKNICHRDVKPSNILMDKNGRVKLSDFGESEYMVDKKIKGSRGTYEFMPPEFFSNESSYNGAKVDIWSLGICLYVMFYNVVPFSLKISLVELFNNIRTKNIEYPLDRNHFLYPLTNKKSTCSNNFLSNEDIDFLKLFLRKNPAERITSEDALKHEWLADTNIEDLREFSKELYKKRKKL

Turning to `Cc1cc(N[C@@H](Cc2ccccc2)C(=O)NC2CCCC2)nc(Nc2ccccc2)n1`, the growth inhibition is 82% (active) in experiment [1] and 100% (active) in experiment [4]. In addition, the inhibition was 3% in experiment [2] and 0% in experiment [3]. Besides, the outcome in experiment [5], in experiment [6], in experiment [7] and in experiment [8] was inactive.
As for `O=C(/C=C/c1ccc(Cl)c(Cl)c1)NCCCCCCN1CCCN(C(=O)Nc2cc(F)cc(F)c2)CC1`, the figures for the growth inhibition in experiment [1] and in experiment [4] were -1% and 99% (active), respectively. In addition, the inhibition in experiment [2] is 25%; in experiment [3], -6%. Moreover, the result in experiment [5], in experiment [6], in experiment [7] and in experiment [8] was inactive.
Consider `O=C(N[C@@H](Cc1ccccc1)C(=O)NCCN1CCOCC1)c1ccc(O)c(-c2ccc(Cl)c(Cl)c2)c1`, for which the growth inhibition was 31% in experiment [1] and 97% (active) in experiment [4]. The inhibition in experiment [2] was -4%; in experiment [3], 5%. Besides, the outcome in experiment [5], in experiment [6], in experiment [7] and in experiment [8] was inactive.
For `Fc1ccc2nc(-c3cccc(-c4ccc(CN5CCN(c6cnccn6)CC5)cc4)c3)[nH]c2c1`, the growth inhibition in experiment [1] is 31%; in experiment [4], 96% (active). Moreover, the inhibition was 19% in experiment [2] and -4% in experiment [3]. In addition, the result in experiment [5], in experiment [6], in experiment [7] and in experiment [8] was inactive.
Regarding `COc1ccc2c(c1)ncn2-c1cc(OCc2ccncc2Br)c(C(N)=O)s1`, the growth inhibition was 50% (active) in experiment [1] and 95% (active) in experiment [4]. In addition, the inhibition in experiment [2] is 14%; in experiment [3] it was -2%. The outcome in experiment [5], in experiment [6], in experiment [7] and in experiment [8] was inactive.
In the case of `Cc1ccc(N/C(N)=N/c2ncccc2OCc2c(F)cccc2Cl)cc1`, the growth inhibition in experiment [1] was 54% (active); in experiment [4], 86% (active). The inhibition was 78% (active) in experiment [2] and -2% in experiment [3]. Further, the result in experiment [5], in experiment [6], in experiment [7] and in experiment [8] was inactive.
For the compound `COc1cc2c(cc1S(=O)(=O)c1ccc(NC(=O)Nc3ccc(F)cc3)cc1)CCN(C)CC2`, the growth inhibition is 55% (active) in experiment [1] and 99% (active) in experiment [4]. The values for the inhibition in experiment [2] and in experiment [3] were -1% and -5%, respectively. Besides, the outcome in experiment [5], in experiment [6], in experiment [7] and in experiment [8] was inactive.
Turning to `Cc1c(Cn2ncc(N3C[C@@H](C)N[C@@H](C)C3)c(Cl)c2=O)cccc1NC(=O)Nc1ccc(-c2ccccc2)cc1`, the growth inhibition in experiment [1] is 35%; in experiment [4], 97% (active). Besides, the results for the inhibition in experiment [2] and in experiment [3] were 97% (active) and -6%, respectively. For the same compound, the outcome in experiment [5], in experiment [6], in experiment [7] and in experiment [8] was inactive.
As for `CCO[C@H]1CN[C@H](C#Cc2cc3c(Nc4ccc(OCc5cccc(F)c5)c(Cl)c4)ncnc3s2)C1`, the figures for the growth inhibition in experiment [1] and in experiment [4] were 37% and 100% (active), respectively. Also, the inhibition is 8% in experiment [2] and 2% in experiment [3]. Also, the outcome in experiment [5], in experiment [6], in experiment [7] and in experiment [8] was inactive.
`O=C(C1CC1)N1c2ccccc2CCc2ccccc21`: the growth inhibition in experiment [1] is 57% (active); in experiment [4], 98% (active). The inhibition was 40% in experiment [2] and 1% in experiment [3]. For the same compound, the outcome in experiment [5], in experiment [6], in experiment [7] and in experiment [8] was inactive.
For the compound `CN(Cc1ccc(-c2ccc(C(F)(F)F)cc2)cc1)C(=O)Cn1c(CCc2cccc(F)c2F)cc(=O)c2ccc(OCCCN3CCCCC3)cc21`, the figures for the growth inhibition in experiment [1] and in experiment [4] were 90% (active) and 103% (active), respectively. The inhibition in experiment [2] was 79% (active); in experiment [3] it was 5%. Besides, the result in experiment [5], in experiment [6], in experiment [7] and in experiment [8] was inactive.
As to `Cc1cc(Nc2ccncc2)n2nc(C)c(-c3ccc(Cl)cc3)c2n1`, the growth inhibition in experiment [1] is 99% (active); in experiment [4] it was 101% (active). Moreover, the inhibition is -9% in experiment [2] and 2% in experiment [3]. Moreover, the result in experiment [5], in experiment [6], in experiment [7] and in experiment [8] was inactive.
Regarding `CCOc1ccc(C(C)NC(=O)Nc2ccccc2)cc1OCC` (stereo not given), the growth inhibition in experiment [1] is 95% (active); in experiment [4], 96% (active). The inhibition is 14% in experiment [2] and 1% in experiment [3]. The result in experiment [5], in experiment [6], in experiment [7] and in experiment [8] was inactive.
For the compound `COc1ccc(C#Cc2ccc(-c3c(C)[nH]c(C)c(Cl)c3=O)cc2)cc1`, the growth inhibition in experiment [1] and in experiment [4] was 97% (active) each time. The inhibition in experiment [2] was -6%; in experiment [3] it was 2%. Also, the result in experiment [5], in experiment [6], in experiment [7] and in experiment [8] was inactive.
For `O=C(Nc1cc(Oc2ccc(O)cc2)cc([N+](=O)[O-])c1)c1cc(-c2ccc(F)cc2)no1`, the growth inhibition in experiment [1] was 37%; in experiment [4], 88% (active). Moreover, the inhibition is 61% (active) in experiment [2] and 0% in experiment [3]. In addition, the outcome in experiment [5], in experiment [6], in experiment [7] and in experiment [8] was inactive.
On to `CC(=O)Nc1ncc(C(=O)Nc2cccc(-c3ccc(-c4nc5ccccc5[nH]4)cc3)c2)s1`, for which the figures for the growth inhibition in experiment [1] and in experiment [4] were 66% (active) and 101% (active), respectively. For the same compound, the inhibition was 12% in experiment [2] and -9% in experiment [3]. For the same compound, the result in experiment [5], in experiment [6], in experiment [7] and in experiment [8] was inactive.
`NC1CCCN(Cc2cccc(-c3ccc(-c4nc5ccc(C(F)(F)F)cc5[nH]4)cc3)c2)C1` (stereo not given): the growth inhibition in experiment [1] was 96% (active); in experiment [4], 99% (active). For the same compound, the inhibition in experiment [2] was 47%; in experiment [3], -3%. Further, the outcome in experiment [5], in experiment [6], in experiment [7] and in experiment [8] was inactive.
As to `Cc1ccc(NC(=O)NC2CCN(c3ccnc4cc(Cl)ccc34)C2)cc1` (stereo not given), the growth inhibition in experiment [1] was 96% (active); in experiment [4], 101% (active). The inhibition is 19% in experiment [2] and 5% in experiment [3]. The outcome in experiment [5], in experiment [6], in experiment [7] and in experiment [8] was inactive.
`CS(=O)(=O)N1CC2(CCN(CCC(NC(=O)NCc3ccc(Cl)c(Cl)c3)c3ccc(Cl)c(Cl)c3)CC2)c2ccccc21` (stereo not given): the growth inhibition in experiment [1] was 59% (active); in experiment [4] it was 89% (active). For the same compound, the figures for the inhibition in experiment [2] and in experiment [3] were 19% and -8%, respectively. The outcome in experiment [5], in experiment [6], in experiment [7] and in experiment [8] was inactive.
On to `CNc1nc(Nc2ccccc2C)nc2ccccc12`, for which the growth inhibition was 81% (active) in experiment [1] and 101% (active) in experiment [4]. The inhibition was 17% in experiment [2] and -1% in experiment [3]. Further, the result in experiment [5], in experiment [6], in experiment [7] and in experiment [8] was inactive.
